Giardia killer: Small Molecules that selectively kill Giardia lamblia: qHTS; Giardia lamblia trophozoite viability; activity change, % at 7.66 µM, hits read low; hit rate 0.15% among 340,000; in the data active means activity change below about -80%; inconclusive means between about -30% and that limit;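 further: parasites exposed to compound for two days anaerobically before the ATP read; on the % scale 0 is the no-effect control and ±100 the full control effect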
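Trophozoites 100 cells/well + cpd; 48 hrs, 37 deg C, anaerobic. ATPLite 1-Step added, 15-30 min RT, luminescence read (ATP-based viability).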
DRD3 antagonist: qHTS of D3 Dopamine Receptor Antagonist: qHTS; D(3) dopamine receptor (Homo sapiens), P35462; D3R cells, DiscoveRx beta-arrestin luminescence, antagonist mode; active compounds read low; max response, negative = inhibition, %; hit rate 2.5% among 360,000; AID 652054, 2013; in the data active means max response below about -50%; inconclusive means no clear call, values can overlap the other calls; further: on the % scale 0 is the no-effect control and ±100 the full control effect
Target sequence (P35462 whole entry, looked up): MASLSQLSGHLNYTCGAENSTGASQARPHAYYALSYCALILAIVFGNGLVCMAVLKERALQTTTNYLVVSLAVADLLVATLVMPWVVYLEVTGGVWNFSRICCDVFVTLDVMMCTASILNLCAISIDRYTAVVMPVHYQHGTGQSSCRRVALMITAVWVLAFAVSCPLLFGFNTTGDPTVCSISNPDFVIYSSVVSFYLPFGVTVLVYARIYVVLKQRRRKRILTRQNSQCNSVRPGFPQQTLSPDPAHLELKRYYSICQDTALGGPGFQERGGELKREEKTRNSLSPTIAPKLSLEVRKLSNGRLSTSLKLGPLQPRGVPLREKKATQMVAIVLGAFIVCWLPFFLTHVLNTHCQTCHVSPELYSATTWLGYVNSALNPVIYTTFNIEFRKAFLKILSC
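Cells expressing the human receptor were seeded at 1500 cells/well, incubated overnight at 37 degrees C in 5% CO2, then exposed to library compounds with dopamine controls for 90 minutes at 37 degrees C before luminescent detection.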
D3 ag: qHTS of D3 Dopamine Receptor Agonist: qHTS | AID 652048, 2013 | hit rate 0.58% among 410,000 | D3R DiscoveRx beta-arrestin cells, luminescence, 90 min | D(3) dopamine receptor (Homo sapiens), P35462 | max activation, %; in the data active means max activation above about 30%; further: 0% is about no effect
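Agonist mode: compounds and dopamine controls were applied to plated cells for 90 min at 37 degrees C after an overnight attachment at 1500 cells/well. Luminescent read-out followed 30 - 60 minutes at room temperature with DiscoveRx detection reagent.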
B2AR arrestin: qHTS assay of beta-arrestin-biased ligands of beta2-adrenergic receptor; Beta-2 adrenergic receptor (Homo sapiens), P07550; beta-arrestin recruitment to beta2AR, cell-based reporter; Potency, µM (doses to about 46.1 µM), inactives show at the highest dose activation, actives largely listed as activators; hit rate 0.02% among 330,000; AID 492947, 2010; active means well fitted activation curve with a large enough effect; inconclusive means small, poorly fitted or top-dose-only effect;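 further: potency means the concentration at half of the fitted maximal effect; 0% = DMSO controls and full agonism = EC100 isoproterenol or metaproterenol; nearly all actives have a fitted effect of over 65% in size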
Starred values were filed as active, the others as inactive; ? = inconclusive; / = not tested or not shown. Compounds with a hit are over-represented: about 2.8% of the library has one in this group of screens.

SMILES	Giardia killer	DRD3 antagonist	D3 ag	B2AR arrestin
CC(C)OC(=O)NC(c1ccccc1)C(Cl)(Cl)Cl (stereo not drawn)	13.4	-50.1*	4.1	3.3%
Cc1ccc2cc(CN(CCCO)S(=O)(=O)c3cccc4nsnc34)c(=O)[nH]c2c1	13.2	22.1	-3.7	-0.2%
CCCNC(=O)C1CCC(Cn2c(=O)c3sccc3n(CC(=O)Nc3ccccc3C)c2=O)CC1 (stereo not drawn)	/	/	0.4	/
O=C(Nc1ccccc1Sc1ccccc1)c1cnn2c1NC(=C1CC1)C=C2C(F)F	-7.2	/	/	/
O=C(NCCc1ccccc1Cl)c1ccc2c(c1)nc1n2CCCCC1	/	/	2.0	/
Cc1cccnc1C(c1ccc(F)cc1)N(C)C(=O)C1CCN(CCOc2ccc(Cl)cc2Cl)CC1 (stereo not drawn)	/	-73.6*	-3.5	/
COc1ccc2cc3cc(C(=O)NCCc4ccccc4)sc3nc2c1Cl	/	/	-13.9	/
COc1cc(OC)cc(C(=O)N2CCC(N3CCN(c4ccccc4)CC3)CC2)c1	-0.9	-63.3*	7.8	-0.3%
CN1CCC(N(C)S(=O)(=O)c2ccc(Cl)cc2)CC1	3.4	8.8	-15.5	-1.0%
CCOC(=O)N1CCC(N2CCN(c3ccccc3)CC2)CC1	-0.2	7.8	35.3*	1.9%
COc1ccc(NC(=S)N(CCCN2CCN(C)CC2)Cc2cccs2)cc1	-0.9	45.1	-8.8	-0.6%
CC1CCN(CCOc2ccc(Cl)c(Cl)c2)CC1	1.6	-51.3*	1.0	1.5%
O=C(NC1=C(Nc2ccc(Cl)cc2)C(=O)c2ccccc2C1=O)c1ccccc1	-14.8	-29.7	1.9	-0.8%
O=C(Nc1nc2ccc(F)cc2s1)C1=COCCO1	-8.6	2.7	2.0	-0.1%
Cc1ccccc1OCCCCn1nnc2sc3c(c2c1=O)CCC(C)C3 (stereo not drawn)	/	/	-0.4	/
COc1ccc(NC(=O)C(=O)NCCN2CCN(C(=O)c3ccco3)CC2)cc1	4.4	9.4	56.4*	0.2%
Cc1ccccc1CN1CCN(CCCc2ccccc2)C(CCO)C1 (stereo not drawn)	6.0	-78.1*	-23.3	-0.5%
CCN(CC)C(=O)[C@H]1CC(CC(=O)NCCC2=CCCCC2)C(=O)N2CCc3c([nH]c4ccc(OC)cc34)[C@]12C (stereo partly drawn)	-24.9	0.0	41.0*	-0.2%
COc1cc2[nH]c(=S)nc(NCCCOC(C)C)c2cc1OC	6.0	-78.3*	-1.9	0.0%
Cc1cc(C)c2c(CC(=O)N3CCN(c4cccc(Cl)c4)CC3)coc2c1	/	/	8.9	/
Cc1ccc(C)c(N2CCN(C(=O)c3cc4c(=O)n(Cc5ccco5)ccc4nc3C)CC2)c1	/	/	-3.6	/
COc1cc(/C=N/NC(=O)c2ccccn2)ccc1OC(=O)c1ccc(Br)cc1	-8.4	4.2	37.4*	-0.3%
CSc1sccc1/C=N/NC(=O)c1ccncc1	0.5	10.8	0.9	-0.9%
COc1ccc(Br)cc1CN(C)C(C)C(=O)Nc1cc([N+](=O)[O-])ccc1OC (stereo not drawn)	5.5	-3.4	-17.1	-0.6%
Cn1c2ccccc2c2cc([N+](=O)[O-])ccc21	-27.0	-1.3	4.6	-0.5%
SMILES	Giardia killer	DRD3 antagonist	D3 ag	B2AR arrestin
O=C(CN1CCN(c2ccccn2)CC1)Nc1ccc(OCc2ccccc2)cc1	9.4	13.2	49.9*	0.0%
CCS(=O)(=O)c1nc2ccccc2n1CC(=O)Nc1ccccc1C(=O)OC	/	/	-20.1	/
COc1ccc(CNCc2cccc3ccccc23)cc1	-3.9	-60.0*	-7.9	0.3%
FC(F)(F)c1ccnc(N2CCN(Cc3cnc(-c4ccccc4)[nH]3)CC2)c1	22.2	-77.5*	-17.7	3.3%
Clc1ccc(OCCOCCN2CCc3ccccc3C2)c(Cl)c1	14.8	-74.4*	-33.3	0.2%
CCOc1cccc(/C(O)=C2/C(=O)C(=O)N(CCOC)C2c2ccco2)c1 (stereo not drawn)	8.3	-55.0*	-1.0	-0.1%
Clc1ccc(OCCCN2CCc3ccccc3C2)c(Br)c1	3.7	-105.2*	-2.5	0.0%
O=C(CCN1CCN(c2ccccc2)CC1)N/N=C/c1ccccc1O	4.8	-67.2*	-33.1	0.1%
C/C(=N\OC(=O)c1c(-c2c(F)cccc2Cl)noc1C)c1nccs1	12.6	13.9	12.4	0.3%
COc1ccc(Cl)cc1NC(=O)NCCN1CCCCC1	7.0	?	-14.4	-0.5%
Clc1cc(Br)ccc1OCCOCCN1CCOCC1	-7.7	-82.0*	-16.0	-0.2%
CCc1nc2c(OCc3ccc(C(F)(F)F)cc3)cccn2c1N(C)C(=O)c1ccc(OC)cc1	/	?	-11.9	/
COc1ccc2cc(C(=O)C3CCCN(Cc4cnc(N5CCOCC5)s4)C3)ccc2c1 (stereo not drawn)	-14.8	2.7	-15.8	0.2%
CC(=O)NC(=O)COC(=O)/C=C/c1c(C)nn(Cc2c(Cl)cccc2Cl)c1Cl	-19.0	-55.9*	2.4	3.8%
CC(C)CNS(=O)(=O)c1cc(C(=O)N2CC(C)OC(C)C2)c(Cl)cc1Cl (stereo not drawn)	6.4	-54.6*	5.4	0.3%
O=C(Cn1cnc2c(NCc3ccccc3)ncnc21)NCCN1CCOCC1	-17.1	-5.1	-25.7	0.0%
COc1ccc(C(=O)N(Cc2ccccc2)Cc2cc3cc4c(cc3[nH]c2=O)OCCO4)cc1	4.0	0.0	4.3	-3.7%
O=C(c1ccco1)N1CCN(/C=C2\Nc3ccccc3C(=O)N2c2ccc(F)cc2)CC1	12.9	/	/	/
O=C(c1ccccc1F)N1CCN(Cc2ccc3c(c2)OCO3)CC1	1.3	-67.4*	-11.8	-0.6%
COc1ccc(SCC(Cc2ccccc2)N2CCN(CCc3ccccc3)CCC2=O)cc1 (stereo not drawn)	-10.0	/	/	/
CCCC/C=C/[C@H](c1ccccc1)[C@H](CO)Cc1cnc2ccccc2c1	-0.4	/	/	/
O=C(Nc1ccc2c(c1)OCCO2)C(c1cc2ccccc2o1)N1CCN(C/C=C/c2ccccc2)CC1 (stereo not drawn)	/	-110.9*	-5.6	/
CCOc1ccc2nc(N(CCN(CC)CC)C(=O)c3ccc([N+](=O)[O-])cc3)sc2c1	-0.9	-4.1	-1.3	0.1%
COc1cccc(C(=O)NCCS(=O)(=O)NC2CCCC2)c1	-26.1	-73.6*	-9.1	0.1%
O=C(NC(c1ccccc1)c1cnccn1)C1CCN(CCCOc2ccccc2)CC1 (stereo not drawn)	/	0.7	-22.2	/
O=C1CCN(Cc2ccccc2)C=C1C(=O)c1ccccc1	-10.7	-20.3	47.4*	/
O=C(Nc1ccccc1Cl)C1CCN(Cc2cnn(-c3ccccc3)c2-n2cccc2)CC1	6.2	-79.8*	2.8	-0.2%

Screening results from PubChem BioAssay.
